The record followed here is the supplement of paper PMC6411743.

± gives the standard deviation of the averaged measurements. The full data set covers some 5,400 targets. This sample favours those with the largest changes.

Compound in the assay: Nc1nc2c(ncn2[C@@H]2O[C@H](COP(=O)(O)OP(=O)(O)OP(=O)(O)O)[C@@H](O)[C@H]2O)c(=O)[nH]1 [guanosine triphosphate]
Kind of assay: NP40-soluble protein abundance relative to vehicle (solubility fold change) (ratio); higher = more soluble protein in presence of GTP. As to the method: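 Solubility proteome profiling in Jurkat crude lysate. Lysate was treated with Mg-GTP (0.1-10 mM) for 10 min at room temperature and 3 min at 37 °C, then solubilised with 0.8% NP40 and benzonase, followed by ultracentrifugation. Proteins were quantified by TMT10 LC-MS/MS; the value is the NP40-soluble abundance relative to the NP40-processed vehicle, from 3 independent experiments.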

Chain of UniProt P51116 (P51116 whole entry): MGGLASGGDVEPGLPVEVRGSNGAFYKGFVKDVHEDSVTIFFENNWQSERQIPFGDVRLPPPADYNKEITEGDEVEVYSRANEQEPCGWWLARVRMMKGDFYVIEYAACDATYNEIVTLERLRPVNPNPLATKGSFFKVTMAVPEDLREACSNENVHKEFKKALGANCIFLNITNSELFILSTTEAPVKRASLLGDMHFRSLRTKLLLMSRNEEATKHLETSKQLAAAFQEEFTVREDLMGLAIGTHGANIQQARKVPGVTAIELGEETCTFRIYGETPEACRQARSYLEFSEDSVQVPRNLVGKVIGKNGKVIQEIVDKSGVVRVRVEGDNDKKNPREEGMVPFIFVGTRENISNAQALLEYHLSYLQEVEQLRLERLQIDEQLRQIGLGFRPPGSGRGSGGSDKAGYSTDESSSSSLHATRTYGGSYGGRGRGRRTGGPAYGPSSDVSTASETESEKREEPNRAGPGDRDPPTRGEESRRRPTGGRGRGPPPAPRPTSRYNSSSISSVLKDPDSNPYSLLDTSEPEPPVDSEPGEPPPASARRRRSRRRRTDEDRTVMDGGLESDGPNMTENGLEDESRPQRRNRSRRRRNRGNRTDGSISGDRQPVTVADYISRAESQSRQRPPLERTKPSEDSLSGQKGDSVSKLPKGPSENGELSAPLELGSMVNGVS
Chain of UniProt P16403 (P16403 whole entry): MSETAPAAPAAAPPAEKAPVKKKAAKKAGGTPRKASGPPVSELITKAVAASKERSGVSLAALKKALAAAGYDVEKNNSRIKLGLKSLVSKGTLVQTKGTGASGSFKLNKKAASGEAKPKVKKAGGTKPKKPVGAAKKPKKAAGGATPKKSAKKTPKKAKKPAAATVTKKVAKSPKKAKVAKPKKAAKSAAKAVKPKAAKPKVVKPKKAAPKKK
Chain of UniProt P13051 (P13051 whole entry): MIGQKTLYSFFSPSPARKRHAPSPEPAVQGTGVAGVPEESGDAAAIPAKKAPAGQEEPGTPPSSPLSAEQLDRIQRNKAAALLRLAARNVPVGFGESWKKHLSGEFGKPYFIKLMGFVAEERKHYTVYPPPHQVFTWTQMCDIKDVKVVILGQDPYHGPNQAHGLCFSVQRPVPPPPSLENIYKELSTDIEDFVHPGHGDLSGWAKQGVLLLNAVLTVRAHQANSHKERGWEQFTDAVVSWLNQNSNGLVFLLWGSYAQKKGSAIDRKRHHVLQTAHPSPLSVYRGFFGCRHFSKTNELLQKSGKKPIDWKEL
Chain of UniProt P50583 (P50583 whole entry): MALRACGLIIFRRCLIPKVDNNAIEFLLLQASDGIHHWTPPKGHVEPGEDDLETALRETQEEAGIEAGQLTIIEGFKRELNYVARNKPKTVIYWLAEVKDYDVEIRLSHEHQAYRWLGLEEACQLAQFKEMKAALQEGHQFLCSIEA

With UniProt O94964-2|O94964|O94964-4|X6R3R3, the NP40-soluble protein abundance stood at 1.05 ± 0.11 (concentration: 0.1mM); 0.998 ± 0.13 (concentration: 0.5mM); 1.139 ± 0.011 (concentration: 1mM); 1.07 ± 0.025 (concentration: 2mM); 1.09 ± 0.047 (concentration: 4mM); 1.03 ± 0.037 (concentration: 6mM). The NP40-soluble protein abundance turned out to be 1.12 ± 0.072 (concentration: 8mM) and 0.994 ± 0.041 (concentration: 10mM).
Consider NUDT2 (UniProt P50583), for which the NP40-soluble protein abundance is, setting by setting: (concentration: 0.1mM) 0.93 ± 0.17; (concentration: 0.5mM) 0.902 ± 0.14; (concentration: 1mM) 0.884 ± 0.15; (concentration: 2mM) 0.877 ± 0.15; (concentration: 4mM) 1.8 ± 0.49; (concentration: 6mM) 1.24 ± 0.23. The NP40-soluble protein abundance is, setting by setting: (concentration: 8mM) 1.48 ± 0.34; (concentration: 10mM) 1.16 ± 0.26.
Consider FXR2 (UniProt P51116), for which the NP40-soluble protein abundance worked out at 1.08 ± 0.054 (concentration: 0.1mM); 1.13 ± 0.081 (concentration: 0.5mM); 1.27 ± 0.064 (concentration: 1mM); 1.51 ± 0.14 (concentration: 2mM); 1.8 ± 0.22 (concentration: 4mM); 1.97 ± 0.25 (concentration: 6mM). In addition, the NP40-soluble protein abundance was found to be 2.13 ± 0.29 (concentration: 8mM) and 2.23 ± 0.35 (concentration: 10mM).
Take HIST1H1C (UniProt P16403): the NP40-soluble protein abundance runs as follows: (concentration: 0.1mM) 0.984 ± 0.038; (concentration: 0.5mM) 1.11 ± 0.074; (concentration: 1mM) 1.18 ± 0.072; (concentration: 2mM) 1.22 ± 0.048; (concentration: 4mM) 1.23 ± 0.096; (concentration: 6mM) 1.38 ± 0.074. For the same target, the NP40-soluble protein abundance reads like this: (concentration: 8mM) 1.26 ± 0.1; (concentration: 10mM) 1.78 ± 0.15.
UniProt P13051|P13051-2: the NP40-soluble protein abundance (concentration: 0.1mM) came to 0.9724 ± 0.0086; the NP40-soluble protein abundance (concentration: 0.5mM) worked out at 0.946 ± 0.019; the NP40-soluble protein abundance (concentration: 1mM) came to 0.944 ± 0.073; the NP40-soluble protein abundance (concentration: 2mM) came out at 0.91 ± 0.062; the NP40-soluble protein abundance (concentration: 4mM) is 0.886 ± 0.075; the NP40-soluble protein abundance (concentration: 6mM) turned out to be 0.892 ± 0.07. Further, the NP40-soluble protein abundance runs as follows: (concentration: 8mM) 0.893 ± 0.036; (concentration: 10mM) 0.863 ± 0.1.
